Compounds without any hit were thinned out: in the full panel of roughly 79,000, 15% have a hit. A number with no mark means an inactive call. Calls of active or inactive are those of the source. No stated cut-off is given here; in the data, active means growth inhibition above about 70%; inactive means the rest.
How the values were obtained:
[1] = NCI Yeast Anticancer Drug Screen. Data for the rad50 strain (AID 155);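 further: 0% = growth of vehicle-only cultures of the same strain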; settings: S. cerevisiae rad50 strain growth inhibition, active compounds read high
Summary of the method: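 Inhibition values express reduced yeast growth in compound-treated cultures relative to vehicle-treated controls.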

[2] = NCI Yeast Anticancer Drug Screen. Data for the mec2-1 strain (AID 157); settings: S. cerevisiae mec2-1 strain, active compounds read high
Summary of the method: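 Test agents were screened against the mec2-1 yeast strain, with defined DNA repair or cell cycle alteration. Growth was scored as inhibition against vehicle-only controls.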

[3] = NCI Yeast Anticancer Drug Screen. Data for the sgs1 mgt1 strain (AID 161);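 further: 0% = growth of cultures given vehicle only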; settings: S. cerevisiae sgs1 mgt1 strain, active compounds read high
Summary of the method: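 Test agents were incubated with a DNA-repair-mutant yeast strain. Growth was then read and compared against vehicle-treated controls.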

[4] = NCI Yeast Anticancer Drug Screen. Data for the cln2 rad14 strain (AID 165);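 further: 0% = growth equal to vehicle treated cultures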; settings: S. cerevisiae cln2 rad14 strain, active compounds read high
Summary of the method: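 Growth of compound-exposed yeast (cln2 rad14 genotype) measured and expressed as inhibition relative to vehicle.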

[5] = NCI Yeast Anticancer Drug Screen. Data for the bub3 strain (AID 167); settings: S. cerevisiae bub3 mutant strain, active compounds read high
Summary of the method: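 Steps: expose the mutant yeast strain to compound; grow alongside vehicle-treated cultures; measure growth; express inhibition against the vehicle cultures.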

[6] = NCI Yeast Anticancer Drug Screen. Data for the mlh1 rad18 strain (AID 175); settings: S. cerevisiae mlh1 rad18 strain growth inhibition, active compounds read high
Summary of the method: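 In this whole-cell yeast screen, a strain with altered DNA damage repair is challenged with compound, and its growth is measured against matched vehicle-treated controls.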

[7] = at 5.0 µM (retest, dose inferred, filed as 0.5)
[8] = at 50.0 µM (retest, dose inferred, filed as 5.0)

| Compound | growth inhibition [1, 7] | growth inhibition [1, 8] | growth inhibition ([1]; at 50.0 µM) | growth inhibition [2, 7] | growth inhibition [2, 8] | growth inhibition ([2]; at 50.0 µM) | growth inhibition [3, 7] | growth inhibition [3, 8] | growth inhibition ([3]; at 50.0 µM) | growth inhibition [4, 7] | growth inhibition [4, 8] | growth inhibition ([4]; at 50.0 µM) | growth inhibition [5, 7] | growth inhibition [5, 8] | growth inhibition ([5]; at 50.0 µM) | growth inhibition [6, 7] | growth inhibition [6, 8] | growth inhibition ([6]; at 50.0 µM) |
| --- | --- | --- | --- | --- | --- | --- | --- | --- | --- | --- | --- | --- | --- | --- | --- | --- | --- | --- |
| CC(=O)OC1CCC2(C)C(=CCC3C2CCC2(C)C(C(C)N)CCC32)C1 (configuration not stated) | 8% | 98% (active) | 98.3% (active) | 18% | 98% (active) | 98.7% (active) | 18% | 98% (active) | 93% (active) | -62% | 96% (active) | 70.8% (active) | 1% | 78% (active) | 95.8% (active) | 8% | 98% (active) | 98.1% (active) |
| CCCCCCCCN(CCCCCCCC)Cc1ccc(Br)cc1 | 98% (active) | 99% (active) | 99.2% (active) | 96% (active) | 100% (active) | 99.5% (active) | 99% (active) | 99% (active) | 99.5% (active) | 97% (active) | 99% (active) | 99% (active) | 96% (active) | 99% (active) | 99.2% (active) | 97% (active) | 99% (active) | 99.5% (active) |
| O=c1cc2cccccc-2cc1O | -132% | 94% (active) | 87.2% (active) | -42% | 95% (active) | 70% (active) | -48% | 96% (active) | 83.5% (active) | -43% | 89% (active) | 86% (active) | -65% | 95% (active) | 91.5% (active) | -130% | 95% (active) | 86.3% (active) |
| O=C(O)/C=C\c1cc2ccccc2c2ccccc12 | 13% | 98% (active) | 98.8% (active) | -11% | 99% (active) | 98.8% (active) | 18% | 98% (active) | 98.4% (active) | 11% | 99% (active) | 98.3% (active) | 8% | 99% (active) | 98.5% (active) | 18% | 99% (active) | 98.6% (active) |
| O=C1C=C(O)c2cc(Br)ccc2C1=O.[Ag] | 99% (active) | 99% (active) | 99.6% (active) | 100% (active) | 99% (active) | 99.5% (active) | 100% (active) | 99% (active) | 99.7% (active) | 99% (active) | 99% (active) | 99.5% (active) | 100% (active) | 99% (active) | 99.7% (active) | 99% (active) | 99% (active) | 99.1% (active) |
| C/C(=N\NC(=S)N1CCC(C)CC1)c1cccc2cccnc12 | -5% | 98% (active) | 62.6% | -9% | 98% (active) | -6.1% | 0% | 98% (active) | 83.2% (active) | -10% | 98% (active) | 14.2% | 2% | 98% (active) | 6.05% | -8% | 99% (active) | 6.35% |
| CC(C)=NOc1ccc([N+](=O)[O-])cc1[N+](=O)[O-] | 19% | 87% (active) | 89.9% (active) | 11% | 81% (active) | 53% | 17% | 84% (active) | 54.1% | 2% | 48% | 30.5% | 4% | 81% (active) | 55.3% | 5% | 93% (active) | 71.3% (active) |
| Brc1c2nc3ccccc3nc2n2ccc3ccccc3c12 | -37% | 59% | 47.8% | -11% | 86% (active) | 43% | -18% | 78% (active) | 54.5% | -14% | 83% (active) | 44.1% | -37% | 83% (active) | 21% | -38% | 69% | 59.5% |
| Cc1cnc2c(c1C)C(=O)c1ccccc1C2=O | 27% | 92% (active) | 64.4% | 26% | 88% (active) | 50.2% | 27% | 81% (active) | 87% (active) | 27% | 75% (active) | 83.1% (active) | 32% | 91% (active) | 84.1% (active) | 26% | 92% (active) | 89.3% (active) |
| C=C1CC(Cn2cc(C)c(=O)[nH]c2=O)(c2ccc(Cl)cc2)OC1=O (configuration not stated) | -7% | 82% (active) | 69.8% | -11% | 94% (active) | 73.1% (active) | -27% | 85% (active) | 74.2% (active) | 13% | 43% | 65% | 8% | 89% (active) | 78.3% (active) | 7% | 91% (active) | 85.3% (active) |
| CCCCCc1[nH]nc(C(=O)OC)c1N=NN1CCOCC1 | 43% | 98% (active) | 99.2% (active) | 91% (active) | 99% (active) | 99.6% (active) | 62% | 99% (active) | 99.5% (active) | 68% | 99% (active) | 99.5% (active) | 81% (active) | 99% (active) | 99.4% (active) | 89% (active) | 99% (active) | 99.5% (active) |
| CCNC(=S)N/N=C(/C)c1cccc(/C(C)=N\NC(=S)NCC)n1 | 1% | 12% | 57.5% | 10% | 10% | 38.4% | 13% | 24% | 63.7% | 8% | 6% | 19.1% | 18% | 38% | 54.2% | 12% | 22% | 37.7% |
| O=[N+]([O-])c1ccc(Cl)c(C(Nc2nncs2)Nc2nncs2)c1 | -2% | 91% (active) | 49.1% | 2% | 70% (active) | 23.9% | -3% | 61% | 61.7% | 18% | 84% (active) | 36.3% | -5% | 92% (active) | 20.4% | -13% | 84% (active) | 51.8% |
| C/C(=N/NC(=O)Nc1ccc(N=Nc2ccccc2)cc1)c1ccccn1 | -15% | -12% | 15.2% | -7% | -5% | -10.9% | 0% | 19% | 24.8% | 33% | -16% | -4.4% | 3% | 43% | 16.4% | -9% | 15% | 28.1% |
| O=NNc1ccc2cc3ccc(NN=O)cc3nc2c1 | 16% | 25% | 43.2% | 6% | 26% | -11.1% | 7% | 24% | 52.5% | 11% | 24% | 27.7% | 9% | 14% | 34.6% | 15% | 31% | 52.7% |
| CCCCCCCCNc1ccc(Cl)cc1 | 46% | 96% (active) | 91.8% (active) | 26% | 98% (active) | 93% (active) | 49% | 97% (active) | 98.2% (active) | 25% | 94% (active) | 81.2% (active) | 8% | 97% (active) | 74.1% (active) | 40% | 97% (active) | 98% (active) |
| COc1cc(C(c2cc3c(cc2O)OCO3)N2CCN(C(c3cc(OC)c(OC)c(OC)c3)c3cc4c(cc3O)OCO4)CC2)cc(OC)c1OC (configuration not stated) | -2% | 69% | 23.6% | -1% | 74% (active) | 32.9% | -5% | 88% (active) | 28.6% | -6% | 93% (active) | -35% | -2% | 91% (active) | 6.55% | 2% | 86% (active) | 64.1% |
| O=C1NC(Cc2ccccc2)C(=O)O1 (configuration not stated) | 0% | -6% | -2.1% | -2% | -3% | 3.35% | -3% | 13% | 11.1% | -11% | 6% | -13.8% | -1% | -2% | 43.9% | -1% | -6% | 4.25% |
| CC(Br)C(=O)c1ccc2cc(Cl)c3ccccc3c2c1 (configuration not stated) | -2% | 99% (active) | -10.3% | 5% | 99% (active) | 31.4% | 7% | 99% (active) | 46.3% | -4% | 99% (active) | -16.8% | 0% | 99% (active) | 67.8% | 7% | 99% (active) | 39.1% |

From PubChem BioAssay (NCI)
